High-throughput results from PubChem.
Most compounds without a hit are left out; they make up all but 4.7% or so of the library.
D1 antag: antagonists of human D1 dopamine receptor; activity change, negative = inhibition, % at 10 µM; HEK293 TREx D1 cells, calcium flux, dopamine EC80; stronger effect = lower value; 360,000 compounds, 3.2% hits; in the data active = activity change below about -30%
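Cells carrying a force-coupled, tetracycline-inducible human D1 receptor report calcium flux. Each well gets a 10 s baseline, compound with 180 s monitoring, then an EC80 dopamine stimulus with a second 180 s kinetic read.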
TRHR ag: activates the human TRH receptor. P34981. TRHR cells, calcium flux fluo-8, FDSS agonist mode. activation, % at 2 µM. 360,000 compounds, 0.18% hits. AID 493084
Target sequence (P34981 whole entry, looked up): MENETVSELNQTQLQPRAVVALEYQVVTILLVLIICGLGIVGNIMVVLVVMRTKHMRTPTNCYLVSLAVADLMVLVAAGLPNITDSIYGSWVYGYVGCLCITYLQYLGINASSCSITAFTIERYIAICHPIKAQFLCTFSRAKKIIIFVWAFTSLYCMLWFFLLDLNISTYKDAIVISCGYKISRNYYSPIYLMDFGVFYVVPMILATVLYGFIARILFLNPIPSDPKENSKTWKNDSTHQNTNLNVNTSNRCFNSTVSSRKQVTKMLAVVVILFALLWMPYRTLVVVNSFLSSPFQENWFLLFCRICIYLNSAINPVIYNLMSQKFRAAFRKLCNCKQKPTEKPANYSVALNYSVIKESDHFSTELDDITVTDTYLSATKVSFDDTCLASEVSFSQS
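Read-out: compound-evoked intracellular calcium rise in TRHR cells, fluo-8 dye, kinetic FDSS fluorescence at 1 s/cycle following a 10-cycle baseline. Cells cultured overnight before dye loading (30 min–1.5 h, RT).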
D1 agonist: agonists of human D1 dopamine receptor | P21728 | HEK293 T-REx D1 cells, calcium flux, agonist mode | activation, % at 2 µM | 360,000 compounds, 1% hits | AID 504660
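Agonism was scored from calcium flux recorded over 180 s (1 read/s) after pintool compound addition, following a 10-cycle baseline. Cells were inducible force-coupled HEK293 TREx D1, plated overnight at 30 C and loaded with no-wash calcium dye.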
D1 PAM: human D1 dopamine receptor positive modulation; P21728; HEK293 TREx D1 cells, calcium flux, dopamine EC20 potentiation; potentiation, % at 10 µM; 360,000 compounds, 0.036% hits; in the data active = potentiation above about 30%
TRHR enhancer: allosterically enhances the human TRH receptor; P34981; TRHR cells, fluo-8 calcium fluorescence, EC20 TRH enhancement; enhancement, % at 2 µM; 360,000 compounds, 0.66% hits; AID 493056; in the data active = enhancement above about 30%
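Enhancer read-out: after compound pinning and an initial kinetic agonist-mode read, an EC20 of TRH (10 nM final) was injected and fluo-8 calcium signal (Ex 480/Em 530) followed at 1 s/cycle for 100 cycles in TRHR-expressing cells.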
Numbers stand for hits; i = inactive; nt = no result shown; ! = a repeat was not active. Rule as the data show it, unless noted: active = activation above about 30%; inactive = the rest.

SMILES	D1 antag	TRHR ag	D1 agonist	D1 PAM	TRHR enhancer
O=C(C1=C[C@H](c2ccc(Br)cc2)C[C@H](OCCCCO)O1)N1CCN(Cc2ccccc2)CC1	-30	i	i	i	i
COC(=O)CCCC(=O)N1CCC(CO)(CCc2ccccc2)CC1	i	i	i	i	i
COc1ccc2oc(=O)c(C(=O)N3CCN(c4ccccc4)CC3)cc2c1	-41	i	i	i	i
Cc1nc2scc(-c3cccs3)c2c(=O)[nH]1	i	i	i	i	i
CCN(CC)C(=O)C(C(=O)c1cccc([N+](=O)[O-])c1)n1cc(Cl)ccc1=O (configuration not stated)	-37	i	i	i	i
C=CCn1c(SC(C)CC)nc(O)cc1=O (configuration not stated)	i	i	140	i	i
Fc1ccc(Nc2nc(NCc3ccco3)c3ccccc3n2)cc1	-46	i	i	i	i
CNC(=S)N/N=C1\C(=O)c2cccc3cccc1c23	-46	i	i	i	i
COc1cccc(C(=O)Nc2ccccc2OCc2cc(=O)n3cc(C)ccc3n2)c1	i	i	i	i	i
Cc1cc(C(F)F)n2nc(C(=O)Nc3cccc(C(F)(F)F)c3)nc2n1	-40	i	i	i	i
Cc1cc2c(s1)c1cnn(Cc3ccc(Cl)c(Cl)c3)c(=O)c1n2C	i	i	i	i	i
Nc1ccc2oc(Cc3ccc(Cl)cc3)nc2c1	i	i	i	i	i
CCN(CC)S(=O)(=O)c1ccc(Oc2ccc(S(=O)(=O)N(CC)CC)cc2)cc1	i	i	31	i	i
Cc1ccc(C(=O)NNC(=S)NC(=O)c2ccco2)cc1	i	i	59	i	i
CCN1/C(=C/C(C)=O)Sc2ccc(OC)cc21	i	i	i	i	i
CCOC(=O)c1c(NC(=O)CSc2nnnn2-c2ccccc2)sc2c1CC(C)(C)NC2(C)C	i	i	i	i	i
Cc1cccc(NC(=S)NNC(=O)c2ccco2)c1	i	i	i	i	i
Cc1cccc(-c2nc(CN3CCCC(C(=O)NCCc4ccc(Cl)cc4)C3)c(C)o2)c1 (configuration not stated)	i	i	i	i	34
C=CCNC(=O)c1onc(CSc2ccc(F)c(F)c2)c1C(=O)O	i	i	31	i	i
Cc1ccc(N2C(=O)N(CC(=O)C(C)(C)C)c3ccccc3S2(=O)=O)cc1	i	i	i	i	i
Cc1ccccc1Nc1nc(N)c2ccccc2n1	i	i	i	i	i
CN(C)c1ccc(/C=N/NC(=S)NCc2ccccc2)cc1	-83	i	i	i	i
CC(C)=CCC/C(C)=C/CC/C(C)=N/O	-32	i	i	i	i
Cc1c(C(=O)N(C)C)sc2c1c(=O)n(-c1ccc(Cl)c(Cl)c1)c(=O)n2CC(=O)C(C)(C)C	i	i	i	i	i
O=C(NCc1ccc2c(c1)CCN2C(=O)c1ccccc1)Nc1cccc(C(F)(F)F)c1	-43.0	i	i	i	i
SMILES	D1 antag	TRHR ag	D1 agonist	D1 PAM	TRHR enhancer
COc1ccc(NC(=O)CC2SC(=Nc3ccccc3)NC2=O)cc1 (configuration not stated)	i	i	i	i	i
Cc1ccc2[nH]c3c(c2c1)CN(C(=O)CN1CCN(Cc2ccc4c(c2)OCO4)CC1)CC3	-35	i	42	i	i
Cc1ccc(-c2oc3ccccc3c(=O)c2O)cc1	i	i	30	i	i
COC(=O)CNC(=O)N1CCN(S(=O)(=O)c2ccc3c(ccn3C)c2)CC1	i	i	i	i	i
COC(=O)CCC(=O)Nc1cccc(C(=O)Nc2cccc(Cl)c2)c1	i	i	31	i	i
COc1cc2c(cc1OC)C(COc1ccccc1OC)N(C(=O)C(C)(C)C)CC2 (configuration not stated)	i	i	i	i	i
O=C(c1nc(-c2ccc(Cl)cc2)n2c1CCCCC2)N1CCN(c2ccccc2)CC1	i	i	i	i	i
NC(=S)N/N=C/c1coc2c(ccc3ccccc32)c1=O	i	i	i	i	i
CC1CC(C)CN(c2ccc([N+](=O)[O-])nc2)C1 (configuration not stated)	i	i	i	i	i
O=S(=O)(c1cccc(NC(=S)N2CCN(c3ccc(F)cc3)CC2)c1)C(F)F	-35	i	i	i	i
COc1ccc(C(=O)c2sc(Nc3cccc(OC)c3)c(C(=O)Nc3cccc(C)c3C)c2N)cc1	-50.6	i	71.3	i	i
CCc1ccc(OCC(=O)NCCN(C)C)c(Br)c1	-34	i	i	i	i
O=C(NCCN1CCOCC1)Nc1ccc(Cl)cc1Cl	-44.5	i	i	i	i
CCCCN(CC)CCNc1c(NC2CCN(C(=O)OCC)CC2)c(=O)c1=O	-63	i	i	nt	i
Cc1ccc(C)c(CSc2cn(CCNC(=O)c3cccs3)c3ccccc23)c1	i	i	i	i	i
CC(=O)c1ccc(N2CCN(C(=O)Nc3ccc(C)cc3)CC2)cc1	-40!	i	i	i	i
COc1ccc(/C=C/C(=O)Nc2cc(C)nn2-c2nc3ccccc3[nH]2)cc1	-41	i	i	i	i
COc1ccc(F)c(CN2CCC(CO)(Cc3cccc(C(F)(F)F)c3)CC2)c1	i	i	i	i	i
O=C(CN1CCN(Cc2ccc(F)cc2Cl)S1(=O)=O)Nc1ccc(F)cc1	i	i	48	i	i
COc1cccc(-c2cc(C(=O)Nc3cc(Cl)ccc3O)on2)c1	i	i	i	i	i
COc1ccc(OCc2ccc(C(=O)NN)cc2)cc1	-42.4	i	i	i	i
O=C(CN1CCN(S(=O)(=O)N2CCCCC2)CC1)Nc1cc(Cl)cc(Cl)c1	i	i	i	i	i
CC(=O)N1CCc2cc(S(=O)(=O)NC(Cc3ccccc3)C(=O)Nc3cccc(C)c3)ccc21 (configuration not stated)	-38	i	i	i	i
Cn1nnnc1Sc1ncnc2scc(-c3ccc(S(C)(=O)=O)cc3)c12	i	i	i	i	i
CCCCNc1nc2c(c(=O)n(C)c(=O)n2C)n1CC(O)COc1ccccc1C (configuration not stated)	i	i	i	i	i
CC(=O)c1cccc(NC(=O)C(C)OC(=O)Cc2n[nH]c(=O)c3ccccc23)c1 (configuration not stated)	-33.8	i	i	i	i
COc1cc(C(=O)Nc2ccc(NC(=O)c3ccc(C(C)(C)C)cc3)cc2)cc(OC)c1OC	i	i	i	i	i
O=C(Cc1ccccc1)Nc1cccc([N+](=O)[O-])c1	i	i	i	i	i
COc1ccc(-c2cn3c(n2)sc2cc(C(=O)NCCCc4ccccc4)ccc23)cc1	i	i	i	i	i
